Test results published in PubChem BioAssay (Tox21).
Values joined by “and” are separate entries in the source; they are usually repeats but may differ in a detail not shown here. Identical values can stand only once. Inconclusive results are not listed. Entries that show only a call come without a potency. The source holds several records for some structures; these can differ, active in one and inactive in another. Active and inactive are the calls of the source. Calls come from the whole dose curve; as a rule, active = well fitted inhibition curve with a large enough effect in the signal ratio in the repeat runs (not every such curve was filed as active); inconclusive = weak or mixed curves, or effect the other way; inactive = no such curve, though single readings can be large or run the other way; the % refers to the signal ratio.

Each compound was assayed against Estrogen receptor beta (Homo sapiens) (UniProt Q92731) (assay: qHTS assay to identify small molecule antagonists of the estrogen receptor beta (ER-beta) signaling pathway (AID 1259378)). Details: ER-beta-UAS-bla HEK293T, beta-lactamase FRET ratio, 16 h; series mostly up to 92.4 µM.
From the text: National Center for Advancing Translational Sciences [NCATS]
NIH Chemical Genomics Center [NCGC]
U.S. Environmental Protection Agency [EPA]
National Institutes of Environmental Health Sciences [NIEHS]
National Toxicology Program [NTP]
U.S. Food and Drug Administration [FDA]
Estrogen receptor (ER), a nuclear hormone receptor, plays an important role in development, metabolic homeostasis and reproduction. Two subtypes of ER, ER-alpha and ER-beta, have similar expression patterns with some uniqueness in both types. Endocrine disrupting chemicals (EDCs) and their interactions with steroid hormone receptors like ER causes disruption of normal endocrine function. To identify the compounds that inhibit ER signaling, an ER-beta-UAS-bla GripTite cell line (Life Technologies, Madison, WI, USA) containing a beta-lactamase reporter gene under the control of an UAS response element was used to screen Tox21 10K compound library.
Tox21 Assay Protocol Summary:
ER-beta-UAS-bla HEK293T cells were dispensed at 2,000 cells/4 uL of assay medium containing 2% charcoal stripped FBS per well into black wall/clear-bottom 1536-well plates using a Multidrop Combi (ThermoFisher Scientific, Waltham, MA) dispenser. After the assay plates were incubated at a 37C and 5% CO2 for 6 hr, 23 nL of compounds dissolved in DMSO, positive controls or DMSO only was transferred to the assay plate by a Pintool station (Kalypsys, San Diego, CA), followed by addition of 1 uL (1nM as final concentration) of 17-beta-estradiol (E2) in assay medium using a BioRAPTR FRD (Flying Reagent Dispenser, Aurora Discovery, San Diego, CA). The plates were incubated at 37C and 5% CO2 for 16 hr. Then 1 uL of LiveBLAzerTM B/G FRET substrate was added using a Flying Reagent Dispenser, the plates were incubated at room temperature for 2 hours, and fluorescence intensity was measured by an Envision plate reader (PerkinElmer, Shelton, CT).
Potency is the fitted concentration of half-maximal effect.

Estrogen receptor beta (Homo sapiens), sequence (Q92731 whole entry, looked up): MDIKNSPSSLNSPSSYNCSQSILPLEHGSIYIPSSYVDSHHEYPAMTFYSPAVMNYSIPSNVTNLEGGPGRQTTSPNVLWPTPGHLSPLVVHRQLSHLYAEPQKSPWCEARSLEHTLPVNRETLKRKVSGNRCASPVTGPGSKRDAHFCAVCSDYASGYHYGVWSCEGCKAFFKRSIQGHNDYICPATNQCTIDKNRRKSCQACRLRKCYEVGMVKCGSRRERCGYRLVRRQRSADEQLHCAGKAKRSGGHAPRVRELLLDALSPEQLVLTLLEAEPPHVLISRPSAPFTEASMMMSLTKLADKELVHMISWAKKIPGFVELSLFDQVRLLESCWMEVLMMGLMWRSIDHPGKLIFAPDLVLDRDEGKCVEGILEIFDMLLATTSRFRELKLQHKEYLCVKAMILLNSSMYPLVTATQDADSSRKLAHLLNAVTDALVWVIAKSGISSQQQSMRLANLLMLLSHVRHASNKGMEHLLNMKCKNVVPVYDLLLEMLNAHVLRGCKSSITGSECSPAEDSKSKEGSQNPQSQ

Structure (SMILES) | Potency
O=C(O)c1ccc([N+](=O)[O-])cc1 | inactive
O=[N+]([O-])c1cc(N(CCO)CCO)ccc1NCCO | inactive
CCCCC(CC)COC(C)=O (stereo not given) | inactive
O=C(Cl)c1c(Cl)c(Cl)c(C(=O)Cl)c(Cl)c1Cl | inactive
C=C1C2CCC(C2)C1(C)C (stereo not given) | inactive
Nc1cc(-c2ccncc2)c[nH]c1=O | inactive
C=C(C)C(=O)OCCCCCCCCCCCC | inactive
CC1=C(/C=C/C(C)=C/C=C/C(C)=C/CO)C(C)(C)CCC1 | inactive and 64.4 µM (active)
NCc1cccc(CN)c1 | inactive
CCC(C)C=O (stereo not given) | inactive
C/C=C(C)/C=C/C=C(C)C | inactive
OCC1CCCO1 (stereo not given) | inactive
CC(=O)[C@@]1(O)CC[C@H]2[C@@H]3CCC4=CC(=O)CC[C@]4(C)[C@H]3CC[C@@]21C | inactive
O=[N+]([O-])C(CO)(CO)CO | inactive
CC1COc2ccccc2N1C(=O)C(Cl)Cl (stereo not given) | inactive
ClC1=C(Cl)C(Cl)(Cl)C(Cl)=C1Cl | inactive
CC1Cc2ccccc2N1NC(=O)c1ccc(Cl)c(S(N)(=O)=O)c1 (stereo not given) | inactive
COC(=O)c1ccc(C(=O)OC)cc1 | inactive
OCC#CCO | inactive
Oc1ccc(OCc2ccccc2)cc1 | inactive

Structure (SMILES) | Potency
C[C@@H](O)[C@H]1C(=O)N2C(C(=O)O)=C(S[C@@H]3CN[C@H](C(=O)N(C)C)C3)[C@H](C)[C@H]12 | inactive
CC1=CC[C@H]2C[C@@H]1C2(C)C | inactive
CN(C)c1ccc(C(=N)c2ccc(N(C)C)cc2)cc1 | inactive
NCCNCCNCCNCCN | inactive
O=C(c1cc(O)c(O)c(O)c1)c1ccc(O)c(O)c1O | inactive
CC1(C)O[C@@H]2C[C@H]3[C@@H]4C[C@H](F)C5=CC(=O)CC[C@]5(C)[C@H]4[C@@H](O)C[C@]3(C)[C@]2(C(=O)CO)O1 | inactive
O=C1CCCCC1 | inactive
CCCCC(CC)COC(=O)CCCCCCCC(=O)OCC(CC)CCCC (stereo not given) | 12.2 µM (active) and inactive
CCCCNC(N)=O | inactive
OCCOCCOCCOCCO | inactive
Clc1cc(Cl)c(Cl)cc1Cl | inactive
CCCCOCCOCCOC(=O)CCCCC(=O)OCCOCCOCCCC | inactive
CC(=O)CCc1ccccc1 | inactive
CC1=C(CC(=O)O)c2cc(F)ccc2/C1=C\c1ccc(S(C)=O)cc1 (stereo not given) | inactive
COC(=O)c1ccccc1O | inactive
CNC[C@H](O)[C@@H](O)[C@H](O)[C@H](O)CO | inactive
CC(=O)Nc1ccc(C(=O)O)cc1 | inactive
O=[N+]([O-])c1cccc(Cl)c1 | inactive
NC(=O)/N=N/C(N)=O | inactive
C[C@@H]1O[C@@H](OC[C@H]2O[C@@H](Oc3c(-c4ccc(O)c(O)c4)oc4cc(O)cc(O)c4c3=O)[C@H](O)[C@@H](O)[C@@H]2O)[C@H](O)[C@H](O)[C@H]1O | inactive
